Compound activity: PubChem, National Center for Advancing Translational Sciences (NCATS)
ALDH1A1 inh-1: ALDH1A1 (human) enzyme inhibition. Purified ALDH1A1, NADH fluorescence, propionaldehyde substrate. Potency, µM (titrated, usually from 75.3 µM), inactives show at the highest dose activity, negative = inhibition, hits mostly inhibitors. 7.3% of 220,000 active. AID 1030;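 also: potency is read from the fitted curve at half-maximal effect; plate controls were no enzyme wells and a reference inhibitor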
IMPase cell inh: membrane-permeable compound that blocks inositol monophosphatase; P97697; inhibition (IP1 accumulation), % at 46.1 µM; CHO-M1 cells, IP1 accumulation, HTRF TR-FRET ratio; 120,000 tested, under 10 active; active = well fitted curve in the direction sought with a large enough effect in the signal ratio, not every such curve was filed as active; inconclusive = small, poorly fitted or top-dose-only effect, or a change in a side signal; inactive = no such curve, though single readings can be large or run the other way; the % refers to the signal ratio;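 also: cells stimulated with carbachol in lithium chloride buffer; plate controls were DMSO basal wells for no effect and reference inhibitor wells for full effect; higher means more IMPase inhibition seen as more IP1 and lower FRET ratio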
Target sequence (P97697 whole entry, looked up): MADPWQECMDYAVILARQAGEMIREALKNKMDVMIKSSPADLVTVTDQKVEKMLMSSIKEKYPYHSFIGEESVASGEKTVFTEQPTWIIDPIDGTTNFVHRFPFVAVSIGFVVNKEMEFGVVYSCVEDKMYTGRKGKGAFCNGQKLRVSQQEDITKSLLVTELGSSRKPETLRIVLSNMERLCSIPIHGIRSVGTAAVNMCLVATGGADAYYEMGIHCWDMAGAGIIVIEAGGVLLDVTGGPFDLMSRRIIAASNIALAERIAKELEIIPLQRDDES
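Elevated IP1 in lysates lowers TR-FRET signal (665/620 ratio and 620 channel reported). Cells were CHO-M1, given carbachol (50 uM as added) plus 50mM LiCl, pH 7.4, 30 min, 37C; compounds titrated up to 46 uM; AC50 by Hill equation.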
HPGD inh: inhibitors of human 15-hydroxyprostaglandin dehydrogenase (HPGD); P15428; purified HPGD, NADH fluorescence kinetic, PGE2 substrate; Potency, µM, without a hit: at the highest dose activity change, negative = inhibition, hits mostly inhibitors; 4.3% of 150,000 active; AID 894; also: potency is read from the fitted curve at half-maximal effect; % is scaled to controls: 0 for no effect and ±100 for the full control effect
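20 nM HPGD preincubated 15 min at room temperature with compound in 50 mM Tris-HCl pH 8, 0.01% Tween 20. Started with 1 mM NAD+ and 30 uM prostaglandin E2; NADH fluorescence (360/450 nm) read 5 times over 30-s intervals, last minus first.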
ALDH1A1 inh-2: Blocks ALDH1A1 NADH production, follow-up; shares compounds with ALDH1A1 inh-1; purified ALDH1A1, NADH fluorescence, propionaldehyde/NAD+; Potency, µM (doses to about 57.1 µM), for inactives: top-dose activity change, negative = inhibition, most hits filed as inhibitors; 90% of 90 active; calls by dose curve
Active calls of the source: *; ? = inconclusive; · = no result shown. Hits are enriched below; roughly 9% of the tested compounds scored in any of these assays. Unless noted, calls follow the shape of the dose curve; as a rule, active = well fitted inhibition curve with a large enough effect (not every such curve was filed as active); inconclusive = small, poorly fitted or top-dose-only effect, or another doubt; inactive = no such curve, though single readings can be large or run the other way.

SMILES | ALDH1A1 inh-1 | IMPase cell inh | HPGD inh | others
Cc1ccccc1C(=O)N1CCN(c2ccc(NC(=O)c3ccco3)cc2Cl)CC1 | ? | 6.7 | ?
Cc1cc(N)nc2nc(C(F)(F)F)nn12 | -0.8% | · | ·
CCc1ccc(N2C(=O)CN(Cc3sccc3C)C2=S)cc1 | -3.4% | · | ·
O=C(NCCCO)/C(=C/c1ccco1)NC(=O)c1ccc(Br)o1 | ? | · | -14.0%
Cc1ccc(Sc2nc3c(c(=O)[nH]c(=O)n3C)n2CCc2ccccc2)cc1 | 0.631µM* | ? | -13.8% | ALDH1A1 inh-2=0.891µM*
CC(C)C[C@@H](CC(=O)N[C@@H](CCC(=O)O)CC(=O)O)NC(=O)[C@@H]1CNCC[C@H]1NC(=O)C[C@@H](NC(=O)C[C@H](Cc1ccccc1)NC(=O)[C@@H]1CNCC[C@H]1N)C(C)C | ? | · | -12.5%
COc1ccccc1CN(CC(=O)NCc1ccc2c(c1)OCO2)C(=O)c1ccc2c(c1)OCCO2 | 0.0794µM* | 19.4 | -1.5% | ALDH1A1 inh-2=0.0447µM*
CCC(=O)N1c2ccc(C)cc2C2=NNC(=S)NC21O (stereo not given) | 12.2% | -7.6 | -3.3%
NCC1O[C@H](O[C@@H]2C(O)[C@H](O[C@H]3OC(CO)C(O)C(N)C3O)[C@@H](N)C[C@H]2N)[C@@H](N)CC1O (stereo not given in full) | -11.7% | · | -9.5%
O=C1/C(=C/c2ccc([N+](=O)[O-])cc2)C=C(c2ccccc2)N1c1ccccc1 | -1.9% | ? | ·
COc1ccc(Cn2nnnc2CN2CCOCC2)cc1 | -0.6% | 13.1 | -17.5%
Cc1cc(NC(=O)CSc2nnc(C)c(=O)n2N)no1 | 1.9% | · | ·
COc1ccc(CNC(=O)C(c2ccco2)N(Cc2cccs2)C(=O)Cc2cccs2)cc1 (stereo not given) | 0.631µM* | 11.0 | -24.0% | ALDH1A1 inh-2=1.26µM*
CC1=CC(C)(C)N2C(=O)C3(NCCc4c3[nH]c3ccccc43)c3cccc1c32 (stereo not given) | 4.9% | · | ·
O=C(c1ccc(Cl)cc1Cl)c1ncc(C(F)(F)F)cc1Cl | 10.3% | 1.6 | -18.9%
Cn1c(=O)n(C)c2cc(N3CCOCC3)c(NS(=O)(=O)c3ccc(F)cc3)cc21 | · | 3.2 | ·
CC(C)NC(=O)[C@@H]1C[C@@]1(C)[C@@H](NC(=O)OCc1ccccc1)c1ccccc1 | -4.6% | · | -5.5%
COc1ccccc1NC(=O)CN1CCN(CC(=O)Nc2ccc3c(c2)OCCO3)CC1 | 3.55µM* | 8.1 | -2.3% | ALDH1A1 inh-2=3.16µM*
